The record followed here is ChEMBL document CHEMBL3988442, “University of Dundee, Small-Polar-MMV Screening Library” (2021).

Screen size: about 48,000 compounds; about 13,000 (27%) showed an effect of 50% or more. Some of the results follow.

This test relates to Wolbachia pipientis. As to the kind of experiment: Anti-Wolbachia Cell-Based Screen. Also on record: scale not given: in the data most compounds retested in dose-response had high values. The settings on record: 5 µM. In kind it is functional.
With `CCN(CC)C(CNCc1cc(F)cc(F)c1)c1ccco1` (stereo unspecified), the “Percent Effect” value was 4.253%.
In the case of `Cc1c(C2CCCN(C(=O)OC(C)(C)C)C2)n2c(nc1=O)CCC2` (stereo unspecified) it was 101.7%; in that of `O=C(CN1CC(n2cccn2)C1)NCCc1c[nH]c2ccccc12`, -3.25%.
With `CO[C@@H]1CCN(Cc2ccoc2)[C@H]1Cc1ccccc1.O=C(O)C(F)(F)F`, the “Percent Effect” value is recorded as 118.7%.
With `COc1cccc(OCC2CCCN(C(=O)c3ncoc3C3CC3)C2)c1` (stereo unspecified) the figure was -37.79%; with `O=C(NCc1cccnc1OCC(F)(F)F)N1CCOCC1`, -14.27%; with `CCC(NCCn1cccn1)C(=O)Nc1cc(C)on1` (stereo unspecified), -12.89%.
As to `O=C(c1cnc(COc2ccccc2)nc1O)N1CCC(F)(F)CC1`, the “Percent Effect” value was 10.39%.
In the case of `O=C1CCC2(CCCN(C(=O)c3ncc[nH]3)C2)CN1CCc1c[nH]cn1` (stereo unspecified) it was 2.094%; in that of `Cn1cc(C(=O)N2CCOc3cc(F)ccc32)ccc1=O`, -3.875%; in that of `CN(Cc1c(F)cccc1Cl)C(=O)c1cnn(CCN2CCCCC2)c1`, 4.459%.
With `COc1ccc(CNC(=O)N(Cc2ccc(F)cc2F)C2CC2)cn1` the figure was 13.46%; with `CN(C)CCNC(=O)c1ccc2ccc(N(C)CC3CC3)n2c1`, 115.7%.
In the case of `COCCn1cnc2ccc(NC(=O)CCCn3cccn3)cc2c1=O` it was 181%.
In the case of `CCCNC(=O)CN1CCOC(CC)C1` (stereo unspecified), the “Percent Effect” value was -15.19%.
With `Cc1nc(C)n(CCNC(=O)C(C)n2ccnc2C(C)C)n1` (stereo unspecified) the figure was -3.784%; with `Cc1c(-c2cc(-c3cnn(C)c3C)n(CC(=O)NC3CC3)n2)cnn1C`, 78.99%; with `COCC(=O)N1CCN(Cc2cc(-c3ccncc3)nn2C)CC1`, 92.41%.
As to `CCNC(=O)NC(=O)CSC(C)c1ccccc1F` (stereo unspecified), the “Percent Effect” value is -4.407%.
With `O=C(NC1CCC1)[C@@H]1C[C@@H]2CCN(CCc3ccccc3)C[C@H]2O1.O=C(O)C(F)(F)F` the figure was 2.186%; with `CN(Cc1nc(-c2cccnc2)no1)C(=O)c1cnc2n1CCCC2`, -9.583%.
With `CC(C)N(C)Cc1cc(=O)n2c(n1)CN(S(=O)(=O)C1CC1)CCC2.O=C(O)C(F)(F)F` the figure was 109.3%; with `Cc1occc1C(=O)Nc1cccc(C(=O)OCC2CCCN2)c1.Cl` (stereo unspecified), -3.308%.
With `CC1CCCN(Cc2csc(-c3ncccn3)n2)CC1` (stereo unspecified) the figure was 3.521%.
For the compound `CCc1nccn1CC(=O)N1C[C@H]2CC[C@@H]1CN(S(=O)(=O)N(C)C)C2`, the “Percent Effect” value is listed as -7.287%.
For `Cc1nc(C)c(C(=O)Nc2cnn(CC(=O)NC3CCCC3)c2)s1`, the “Percent Effect” value worked out at 111.4%.
In the case of `Cc1nc(COC[C@@H]2CCC[C@@]23CNCCO3)cs1.Cl.Cl` it was -7.746%; in that of `CC(C)(C)c1nnc(CN2CCn3c(nnc3C3CC3)C2)o1`, -1.017%.
With `CCOC(=O)C1CCN(C(=O)Cc2c(C)nc(C)[nH]c2=O)CC1` the figure was 4.435%; with `CCc1[nH]c2c(CNc3cncc(C(=O)OC)n3)cc(C)cc2c1C`, 11.12%; with `Cc1ccc(C(=O)N2CCN3C[C@H](Oc4cccc(F)c4)C[C@H]3C2)cn1.O=C(O)C(F)(F)F.O=C(O)C(F)(F)F`, 3.581%.
With `CCCc1cc(CNC2CCN(c3nc(C)cc(C)n3)CC2)on1` the figure was 99.03%; with `Cc1ccccc1C(C(=O)NCc1nc(-c2ncccn2)no1)N(C)C` (stereo unspecified), -2.983%.
`Cc1csc([C@@H]2C[C@@H]3CCN(C(=O)c4cc(C)on4)C[C@H]3O2)n1`: the “Percent Effect” value is recorded as 1.11%.
For `CC(=O)N1CCCC(C(=O)N2Cc3nc(C)n(C)c(=O)c3C2)C1` (stereo unspecified), the “Percent Effect” value worked out at 7.499%.
In the case of `Cc1noc(C)c1CN1CCC(N(C)Cc2nnc(C3CC3)n2C)C1` (stereo unspecified) it was 103.9%; in that of `CN(C)c1cnn(CC(=O)N2Cc3ccccc3C2)c(=O)c1`, 8.607%; in that of `CCCn1cnnc1CNC(=O)C1COc2c(cccc2OC)C1` (stereo unspecified), -10.56%.
Consider `CCOC(=O)N1CCN(C(=O)Cc2c(C)nc(C)[nH]c2=O)CC1`, for which the “Percent Effect” value is reported as -14.69%.
In the case of `COc1ccc(CNC(=O)C(NC(=O)Cc2ccccc2)C(C)C)cn1` (stereo unspecified) it was 88.86%; in that of `O=C(Nc1ccccc1Oc1cccc(F)c1)C1CCS(=O)(=O)C1` (stereo unspecified), 17.61%; in that of `FC(F)(F)CCc1ccnc(NC2CCOC2)n1` (stereo unspecified), 0.7283%.
In the case of `O=C(NCc1cccnc1)[C@@H]1C[C@@H]2CCN(c3ncc(F)cn3)C[C@@H]2O1.O=C(O)C(F)(F)F.O=C(O)C(F)(F)F` it was 11.34%; in that of `Cc1ccc(CN2CCC3(CC2)CCN(Cc2ccoc2)CC3)cc1.O=C(O)C(F)(F)F.O=C(O)C(F)(F)F`, 17.41%.
With `Cc1oncc1C(=O)N1CC[C@H]2[C@H]1CCN2S(C)(=O)=O` the figure was 102.2%; with `CNC(=O)c1cc2c(nc1N(C)C)CCN(S(=O)(=O)CC(C)C)CC2.O=C(O)C(F)(F)F`, -14.6%; with `CN(C)C(C(=O)N1CCN(C(=O)c2ccc[nH]2)CC1)c1ccc(F)cc1` (stereo unspecified), 1.074%.
Consider `O=C(NCCNc1ccccn1)N1CCSCC1`, for which the “Percent Effect” value is 1.97%.
With `O=C(NCCc1ccccc1)N1CCCCC1C1OCCO1` (stereo unspecified) the figure was 1.192%; with `CCCOc1cc(CNC(=O)Nc2cccnc2N2CCCC2)ccn1`, 3.924%.
With `Cc1ccc(CNCc2cccc3cn[nH]c23)c(OC2CCOC2)c1` (stereo unspecified) the figure was 1.328%.
With `COCCN1CCCC(O)(CN2CCN(c3cc(C)ccn3)CC2)C1=O` (stereo unspecified) the figure was -13.95%.
For `Clc1cccc(-c2noc(CCN3CCN(c4ccncc4)CC3)n2)c1`, the “Percent Effect” value was 4.288%.
With `c1ccc(CNC[C@H]2COCc3nc4cccnc4n32)cc1` the figure was 10.55%; with `CCN1CC2(CC1=O)CN(C(=O)COC)CCN(S(C)(=O)=O)C2` (stereo unspecified), -10.66%; with `CC(C)Cc1cc(CNC(=O)C2CCCN(C(=O)N(C)C)C2)no1` (stereo unspecified), 1.053%.
With `CCN(C)S(=O)(=O)N1CCCC(c2nc(-c3ccccc3)c[nH]2)C1` (stereo unspecified) the figure was -1.843%; with `O=S(=O)(c1cccnc1)N1C[C@@H]2CC[C@H](C1)N(Cc1ccccn1)C2`, 0.4176%.
With `COc1c(C2CCCN2c2ncnc3sccc23)c(C)nn1C` (stereo unspecified) the figure was -10.8%; with `Cc1cc(C(=O)N(CC(=O)O)CC(C)C)ccc1F`, 96.02%.
Take `O=C([C@@H]1CCCO1)N1CCOCC2(CCN(Cc3cccnc3)C2)C1` (stereo partly specified): the “Percent Effect” value is 95.11%.
In the case of `O=C(NC[C@]1(O)CN(Cc2ncccc2F)C[C@H]1O)c1cc[nH]n1` it was 112.1%; in that of `Cc1ccc(CN2C[C@@H](C(=O)O)[C@H](c3ccccn3)C2)o1`, 12.21%; in that of `Cc1ccc2c(c1)C1(CCNCC1)CC2OCC1CC1` (stereo unspecified), 7.08%.
Take `COCC(=O)N1CC(c2ccnc(Nc3cc(C(F)(F)F)ccn3)n2)C1`: the “Percent Effect” value came to 171.1%.
With `Cc1ncc2c(n1)CCCC2NC(=O)c1ccccc1C(=O)O` (stereo unspecified) the figure was 116.6%; with `COc1c(F)cc(NC(=O)N2CCC(CSC)C2)cc1F` (stereo unspecified), -4.081%.
In the case of `CC(=O)N1CC[C@H](c2nc3cc(C)ccc3o2)C1` it was -3.722%; in that of `CC(C)c1nn(C)c(N(C)C)c1CNCc1ccc2c(c1)OCO2`, -1.149%; in that of `COc1ccc2c(c1)CCCN(C(C)C(=O)NC(C)C)C2` (stereo unspecified), -4.844%.
With `O=c1nc(SCc2cccnc2)c2c(n1CCO)CCC2` the figure was -0.5534%.
With `CN(Cc1ccncn1)c1nccc(CCC(F)(F)F)n1`, the “Percent Effect” value is listed as 2.558%.
In the case of `Cc1cc(C(=O)NCC(c2ccsc2)N(C)C)no1` (stereo unspecified) it was 113.7%.
In the case of `CN(C)CCN(C)C[C@@H]1CN(Cc2cccc(O)c2)C[C@@H]1CO` it was -1.662%.
In the case of `CCCN(Cc1nc2ccccc2[nH]1)Cc1ccccc1OC` it was -7.618%; in that of `O=C(NC1CC1)[C@@H]1CN(Cc2ccc3c(c2)OCO3)C[C@H]2OCC[C@H]21.O=C(O)C(F)(F)F`, -3.513%.
For `NC(=O)C1CCN(C(=O)NCc2ccccc2Cn2ccnc2)CC1`, the “Percent Effect” value is on record as -2.267%.
In the case of `Cc1nc(C)c(C(=O)Nc2cccc(CN3CCC(CO)CC3)c2)o1` it was 118.5%.
In the case of `CN1CCC(n2nc(CC3CC3)nc2-c2ccc(F)cc2Cl)CC1` it was 106.3%; in that of `Cc1cc(C)cc(OCCC(=O)N2CCOCC2c2ncon2)c1` (stereo unspecified), -11.58%; in that of `Cc1cc(N2CCN(c3nc4ccccc4cc3CO)CC2)nc(C)n1`, 9.089%.
In the case of `O=C(C1CC2(CCNCC2)CN1)N1CCN(c2ccccc2)CC1` (stereo unspecified) it was -0.8952%.
Consider `CN(CCn1cccn1)S(=O)(=O)c1cccc(Cl)c1C#N`, for which the “Percent Effect” value is listed as -13.18%.
Regarding `O=C1CCCc2[nH]c(=O)c(C(=O)N(CC3CCCCC3)C3CC3)cc21`, the “Percent Effect” value is listed as -8.56%.
With `CCCc1cc(C(=O)N2Cc3cnc(C(C)(C)C)nc3C2)ccn1` the figure was -16.23%.
In the case of `Cc1nc(CN2C[C@@H]3CN(C(=O)c4cnccn4)C[C@@H]3C2=O)cs1` it was 9.269%; in that of `Cc1nc(CN2Cc3nccn3CC(CN3CCCC3)C2)cs1.O=C(O)C(F)(F)F.O=C(O)C(F)(F)F` (stereo unspecified), -3.569%.
For `O=C1CC[C@@H](C(=O)N2CCC(Cn3cc(C4CCCCC4)nn3)CC2)N1`, the “Percent Effect” value is given as -19.31%.
With `CN(C)C(=O)N1CCc2c(nnn2C)C1COCc1ccccc1` (stereo unspecified) the figure was -4.916%; with `O=C(c1ccc(-n2cccn2)nc1)N1CCCN(c2cccnn2)CC1`, 2.596%.
Consider `C[C@]1(O)CN(CC(=O)N2CCCC2)CC[C@@H]1Oc1cccc(F)c1`, for which the “Percent Effect” value is 121.7%.
Turning to `COc1cccc(OC)c1CNC(Cc1ccsc1)c1ccc(C)cn1` (stereo unspecified), the “Percent Effect” value was 169.8%.
With `CC(C)=CCn1ncc(N2CCCCC2)cc1=O` the figure was 8.054%; with `CNC(=O)c1nc2c(s1)CCN(C(=O)c1cccnc1)CC2.O=C(O)C(F)(F)F`, -13.23%; with `CCc1csc(C2CCCN(C(=O)c3ccco3)C2)n1` (stereo unspecified), 94.24%.
With `Cc1ccc(CN(C)C(=O)CN2CCCC(Cn3cncn3)C2)o1` (stereo unspecified) the figure was 96.55%.
With `CCCC(=O)N1CCN(Cc2cc(-c3ccncc3)nn2C)CC1` the figure was 103.8%; with `Cc1cc(N2CCC(O)(C(=O)O)CC2)nc2ccccc12`, -10.2%.
`CC(C)N1CCc2[nH]nc(C(=O)N3CCOCC3)c2C1.O=C(O)C(F)(F)F.O=C(O)C(F)(F)F`: the “Percent Effect” value is reported as -15.4%.
Take `CCCc1n[nH]c(C2CN(Cc3nnc(C4CC4)o3)CCO2)n1` (stereo unspecified): the “Percent Effect” value is listed as -2.84%.
As to `COc1ncccc1-c1nc(-c2ccccn2)nn1C1CCN(C)CC1`, the “Percent Effect” value is given as -6.109%.
